Measurements from PubChem BioAssay (NCATS).
Inconclusive results are not listed. Where a call stands in place of a potency, no number is given. A number with no mark means an inactive call. Active and inactive are the calls of the source. Calls come from the whole dose curve; as a rule, active = well fitted curve in the direction sought with a large enough effect; inconclusive = small, poorly fitted or top-dose-only effect, or another doubt; inactive = no such curve, though single readings can be large; an effect the other way counts as inactive or inconclusive. Peptide text beside a SMILES is read from it. * marks the point of attachment. AFC = O=c1cc(C(F)(F)F)c2ccc(N*)cc2o1; Cbz = O=C(OCc1ccccc1)*; CH2F = FC*

Experiments:
[1] = target: Aldehyde dehydrogenase, mitochondrial (Homo sapiens) (UniProt P05091); assay: qHTS for Inhibitors of the Aldehyde Dehydrogenase Family (ALDH2) Primary screen (AID 2061308); note: nearly all actives have a fitted effect of over 55% in size
[2] = target: Retinaldehyde dehydrogenase 3 (Homo sapiens) (UniProt P47895); assay: qHTS for Inhibitors of the Aldehyde Dehydrogenase Family (ALDH1A3) Primary screen (AID 2061315)

Structure (SMILES) | Potency [1] | Potency [2] | activity change, negative = inhibition [1] | activity change, negative = inhibition [2]
CC1OC(OC2C(OC3C(O[C@H]4CC[C@@]5(C)C(CC[C@]6(C)C5CC=C5C7CC(C)(C)CC(O)[C@]7(C)CC[C@]56C)C4(C)C)OC(C(=O)O)C(O)C3O)OCC(O)C2O)C(O)C(O)C1O (some centres undefined) | inactive | inactive |  | 
CC(C)C1=CC2C(CC[C@]2(C)O)[C@](C)(O)CC1 (some centres undefined) | inactive | inactive |  | 
CC(=O)OC(CSC1CCC(=O)OC(C)CCC(=O)C1)C(=O)O (centres undefined) | inactive | inactive |  | 
O=C(NC1CCC1)c1ccc(C#Cc2cccc(F)c2)nc1 | inactive | inactive |  | 
CN1[C@@H]2CC[C@H]1CC(NC(=O)n1c(=O)[nH]c3ccccc31)C2 (some centres undefined) | inactive | inactive |  | 
CC(=O)N[C@@H](CC(C)C)C(=O)N[C@@H](CCC(=O)O)C(=O)N[C@@H](CCC(=O)O)C(=O)N[C@@H](CC(=O)O)C(=O)Nc1ccc2c(C(F)(F)F)cc(=O)oc2c1 (Ac-LEED-{AFC}) | inactive | inactive |  | 
CC(=C/C(=O)O)/C=C/[C@]1(O)[C@@]2(C)CO[C@]1(C)C[C@H](O[C@@H]1O[C@H](CO)[C@@H](O)[C@H](O)[C@H]1O)C2 | inactive | inactive |  | 
C=C1C(=O)O[C@@H]2C[C@]3(C)[C@@H](CCC(C)=O)[C@@H]3C[C@H]12 | inactive | inactive |  | 
CC(=O)OC(C)C(C)(O)C(=O)O[C@@H]1CC[C@]2(C)CC(=O)C(=C(C)C)C[C@H]2[C@]1(C)OC(C)=O (some centres undefined) | inactive | inactive |  | 
C=CC1C(O[C@@H]2O[C@H](CO)[C@@H](O)[C@H](O)[C@H]2O)OC=C(C(=O)OC)C1CC(=O)O (some centres undefined) | inactive | inactive |  | 
C=C1C[C@]23C[C@H]1CC[C@H]2[C@]1(C)CCC[C@@](C)(C(=O)O)[C@H]1[C@@H]3C(=O)O | inactive | inactive |  | 
O=C(C1=CCN2c3c(cccc31)OC[C@H]2CN1CCOCC1)c1cccc2ccccc12 | inactive | inactive |  | 
C[C@]1(OC(=O)/C=C/c2ccccc2)C[C@@H](O)[C@]2(O)C=CO[C@@H](O[C@@H]3O[C@H](CO)[C@@H](O)[C@H](O)[C@H]3O)[C@@H]21 | inactive | inactive |  | 
CC1CCC2(OC1)OC1CC3C4CC=C5CC(O)CC(O[C@@H]6OC[C@@H](O)[C@H](O)[C@H]6O)C5(C)C4CCC3(C)C1(O)C2C (some centres undefined) | inactive | inactive |  | 
C=C(C(=O)O)C1CCC2(C)CCCC(C)(O)C2C1 (centres undefined) | inactive | inactive |  | 
CC(=O)OCC1OC(O[C@H]2CC[C@]34C[C@]35CC(O)[C@]3(C)[C@@H]([C@H](C)CC/C=C(\C)C(=O)O)C(O)C[C@@]3(C)C5CC[C@H]4C2(C)C)C(O)C(O)C1OC1OCC(O)C(O)C1O (some centres undefined) | inactive | inactive |  | 
O=C1c2c(O[C@@H]3O[C@H](CO)[C@@H](O)[C@H](O)[C@H]3O)cc(O)cc2OC1(O)Cc1ccc(O)cc1 (some centres undefined) | inactive | inactive |  | 
COC(=O)CC[C@H](NC(=O)[C@H](CC(C)C)NC(=O)OCc1ccccc1)C(=O)N[C@@H](Cc1cnc[nH]1)C(=O)N[C@@H](CC(=O)OC)C(=O)CF (Cbz-LE(OMe)HD(OMe)-CH2F) |  |  | -2.9% [at 11.2 µM] | -9.94% [at 11.2 µM]
Cc1cccc(Nc2cc(Cl)nc(SCC(=O)O)n2)c1C | inactive | inactive |  | 
C=C1C[C@]23C[C@H]1CC[C@H]2[C@]1(C)CCC[C@@]2(CO)C(=O)O[C@H]([C@H]21)[C@@H]3O | inactive | inactive |  | 
CC(=O)NC[C@H]1CN(c2ccc(N3CCN(C(=O)CO)CC3)c(F)c2)C(=O)O1 | inactive | inactive |  | 
C[C@@H]1CC[C@]2(C(=O)O)CC[C@]3(C)C(=CCC4[C@@]5(C)CC[C@H](O)[C@](C)(C(=O)O)C5CC[C@]43C)C2[C@]1(C)O (some centres undefined) | inactive | inactive |  | 
CC(=O)O[C@@H]1C(=O)C(C)=C(CCC(C)CC(=O)O)[C@@]2(C)CCCC(C)(C)C12 (some centres undefined) | inactive | inactive |  | 
C=CC(C)(O)CCC1C(C)(O)CCC2C(C)(C)CCCC21C (centres undefined) | inactive | inactive |  | 
CC1(C)CC[C@]2(C(=O)O[C@@H]3O[C@H](CO)[C@@H](O)[C@H](O)[C@H]3O)CC[C@]3(C)C(=CCC4[C@@]5(C)CC[C@H](OC6OC(C(=O)O)C(OC7OC(CO)C(O)C(O)C7O)C(O)C6O)C(C)(C)C5CC[C@]43C)C2C1 (some centres undefined) | inactive | inactive |  | 
C=C1C2(C)CC3C4(C)OC(C5OC56C4=CC(=O)OC6(C)C)C3(C)C13C(=O)OC(C)C3(O)C2=O (centres undefined) | inactive | inactive |  | 
Cc1cc(CO)c(O)c(C(=O)CC2CC(=O)NC(=O)C2)c1 | inactive | inactive |  | 
